Measured values as given in PubChem BioAssay AID2546 (National Center for Advancing Translational Sciences (NCATS), 2010).
About 11,000 (3.5%) of roughly 310,000 compounds were called active. A call without a number means that no potency is given here. Roughly 8% stayed inconclusive and do not appear here. The full list was thinned out, with actives kept by preference. A number with no mark means an inactive call. Calls follow the shape of the dose curve; as a rule, active = well fitted inhibition curve with a large enough effect; inconclusive = small, poorly fitted or top-dose-only effect, or effect the other way; inactive = flat fitted curve, though single readings scatter.

assay: VP16 counterscreen qHTS for inhibitors of ROR gamma transcriptional activity; conditions: Drosophila S2 Gal4-VP16 UAS-luciferase, luminescence, 20 h; series mostly up to 53.6 µM;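 also: Gal4-VP16 expression switched on by copper sulfate through the metallothionein promoter; nearly all actives have a fitted effect of over 50% in size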
Potency is read from the fitted curve at half-maximal effect.

Compound | Potency | activity, negative = inhibition
O=C(c1cn(-c2ccccc2)nc1-c1cc2ccccc2oc1=O)N1CCOCC1 |  | 7.29% [at 10 µM]
COc1ccc(C2(O)C(=O)Nc3ccccc32)cc1 (configuration not stated) | inactive | 
COc1cccc(CNS(=O)(=O)c2ccc3c(c2)N(C(C)=O)CCS3)c1 | inactive | 
Cc1ccc(C(=O)NCCNC(=O)c2cnccn2)cc1 | inactive | 
CCOC(=O)c1c(NC(=S)Nc2ccccc2C)sc2c1CCC2 | 5.62 µM (active) | 
CCN(CC)CCn1c(/N=C/c2cc(Br)ccc2O)nc2ccccc21 | 6.31 µM (active) | 
CCOC(=O)C1CCN(C(=O)Cn2nc(C)c3c(C)n(-c4ccccc4)nc3c2=O)CC1 | inactive | 
COc1cc2c(cc1OC)CN(CC(=O)Nc1ccc(F)cc1)CC2 | inactive | 
CC(C)c1nc2cc(C(=O)NC(C)c3cnn(C)c3)ccc2o1 (configuration not stated) | inactive | 
O=CN1CCN(C(=O)c2ccc3c(c2)OCO3)CC1 | inactive | 
O=C(C1CCCN(S(=O)(=O)c2ccccc2)C1)N1CCN(c2ccc(F)cc2)CC1 (configuration not stated) | inactive | 
O=C(Cc1ccccc1)NCc1ccc(F)cc1 | inactive | 
Cc1ccc(NC(=S)NCCc2ccc(Cl)cc2)c(C)c1 | 3.16 µM (active) | 
CCOC(=O)C1CCN(C(=O)C2CCCN(S(=O)(=O)c3ccc(OC)c(Cl)c3)C2)CC1 (configuration not stated) | inactive | 
COc1cc(-n2c(C)nc3cc(C(=O)NCc4ccco4)ccc32)cc(OC)c1OC | inactive | 
COc1cccc(N(CC(=O)NCc2ccccc2)C(=O)CCC(=O)Nc2nccs2)c1 | inactive | 
CCCCc1nc2cc(C(=O)NCCc3cnn(C)c3)ccc2o1 | inactive | 
COC(=O)c1c(NC(=O)c2ccc(S(=O)(=O)N3CCOCC3)cc2)sc2c1CCN(C(C)C)C2 | inactive | 
O=C(c1cc(C(=O)N2CCN(c3ccc(F)cc3)CC2)cc([N+](=O)[O-])c1)N1CCN(c2ccc(F)cc2)CC1 | inactive | 
Cc1ccc(NC(=O)C(C)c2cccc(C(=O)c3ccccc3)c2)cc1 (configuration not stated) | 7.08 µM (active) | 
CCc1ccc(NC(=O)CC2C(=O)NCCN2C(=S)Nc2ccccc2)cc1 (configuration not stated) | inactive | 
O=C(O)c1ccc(/C=N/NC(=S)NCc2ccccc2)cc1 | inactive | 
CC(CCc1ccc(O)cc1)NCc1ccc(Cl)cc1Cl (configuration not stated) | inactive | 
CCCS(=O)(=O)N1CCN=C1SCc1cccc(F)c1 | inactive | 
c1cnc(N2CCN(c3ccc4ccccc4n3)CC2)nc1 | inactive | 
C=C(C(C)=O)C(O)c1ccc([N+](=O)[O-])cc1 (configuration not stated) | 10 µM (active) | 

Compound | Potency | activity, negative = inhibition
Cc1ccc(SCc2c(C(=O)N/N=C/c3cccnc3)nnn2-c2nonc2N)cc1 | inactive | 
O=C(CNc1cccc(S(=O)(=O)N2CCCCC2)c1)Nc1ccccc1F | inactive | 
CC(=O)N1c2ccc(S(=O)(=O)N3CCC(C(=O)NC4CCCC(C)C4C)CC3)cc2CC1C (configuration not stated) | inactive | 
COc1ccc(C(=O)NCC(=O)N/N=C/c2ccc([N+](=O)[O-])o2)cc1OC | inactive | 
Cc1ccc2nc(-c3ccc(NC(=O)c4cccnc4)cc3)oc2c1 | 1.26 µM (active) | 
COc1ccc(S(=O)(=O)N(CC(=O)N/N=C/c2ccccc2C(=O)O)c2ccccc2OC)cc1 | inactive | 
c1ccc2[nH]c(-c3nc4ccccc4[nH]3)nc2c1 | 10 µM (active) | 
COc1ccc(C(=O)NC2CCN(C(=S)NCCc3ccccc3)CC2)cc1 | inactive | 
COc1ccc(Nc2nc(=O)[nH]nc2C)cc1 | inactive | 
Cn1c(N2CCOCC2)c(C=O)c2ccccc21 | inactive | 
CC(C)N(Cc1ccccc1)C(=S)Nc1ccc(OC(F)F)cc1 | inactive | 
COCc1cc(C)n(CC(=O)NCC2CCCO2)c(=O)c1C#N (configuration not stated) | inactive | 
CCCOc1cccc(C(=O)Nc2ccccc2C(=O)N2CCN(C)CC2)c1 | inactive | 
CN(C)c1ccc(-n2cccc2/C=C2/SC(=Nc3ccc(F)cc3)NC2=O)cc1 | inactive | 
Cc1ccnc(-n2sc3ccccc3c2=O)n1 | 11.2 µM (active) | 
O=C(NNC(=S)NC1CCCCC1)c1ccccc1Cl |  | -4.51% [at 10 µM]
CN1c2ccc([N+](=O)[O-])cc2C(C)(C)C12C=Cc1cc(C(=O)O)ccc1O2 (configuration not stated) | inactive | 
COC(=O)Cc1ccc(NC(=S)NCc2ccco2)cc1 | inactive | 
COc1ccc(Cn2c(=S)[nH]c3cc(C(=O)NCCCN4CCOCC4)ccc3c2=O)cc1 | inactive | 
N#C/C(=C(/O)COC(=O)COc1ccc(Cl)cc1)c1nc2ccccc2[nH]1 | 12.6 µM (active) | 
COc1cc(SC)ccc1C(=O)N(Cc1ccccc1)c1ccccc1 | inactive | 
O=C(Nc1ccncc1)c1ccc(Cl)c([N+](=O)[O-])c1 | inactive | 
Cc1cccc(C(=O)O)c1 | inactive | 
COc1ccc(-c2oc3ncnc(NCCCO)c3c2-c2ccc(OC)cc2)cc1 | inactive | 
Cc1cc(S(=O)(=O)c2cc3ccc(O)c(C)c3oc2=O)ccc1F | inactive | 
COc1ccc(C2CC(c3ccc(C)cc3)Nc3ncnn32)cc1 (configuration not stated) | inactive | 

Compound | Potency | activity, negative = inhibition
O=[N+]([O-])c1ccc(O)c(/C=N/Nc2ccccc2[N+](=O)[O-])c1 | inactive | 
COc1cccc(NC(=O)CC2C(=O)NCCN2C(=S)Nc2ccc(F)cc2)c1 (configuration not stated) | inactive | 
CCCc1cc(=O)oc2cc(OCC(=O)Nc3ccc(CN4CCOCC4)cc3)c(Cl)cc12 | inactive | 
CCOC(=O)N1CCC(N2Cc3cccc(C(=O)Nc4ccc(S(=O)(=O)N(CC)CC)cc4)c3C2=O)CC1 | inactive | 
COc1ccc(NC(=O)c2nc(-n3nc(C)cc3C)ccc2Cl)cc1Cl | inactive | 
O=C(OC1CCOC1=O)c1ccc(-c2nc3ccccc3s2)s1 (configuration not stated) | 1 µM (active) | 
C=CCn1c(=O)c(C(=O)NCc2ccc3c(c2)OCO3)c(O)c2ccccc21 | inactive | 
CCN(CC)C(=O)COc1coc(CN2CCN(Cc3ccccc3)CC2)cc1=O | inactive | 
COc1ccc(NC(=O)C2CCN(S(=O)(=O)c3ccc4[nH]c(=O)oc4c3)CC2)c(OC)c1 | inactive | 
CCCCn1c(SCC(=O)NCC2CCCO2)nc2ccc(N3CCOCC3)cc2c1=O (configuration not stated) | 11.2 µM (active) | 
CCOC(=O)C(Cc1ccccc1)NC(=O)CCC(=O)c1ccc(OC)cc1 (configuration not stated) | inactive | 
O=C(c1ccc(Cl)cc1)n1cnc2ccccc21 | inactive | 
COc1cccc(N(CC(=O)NC2CCCCCC2)S(=O)(=O)c2ccccc2)c1 | inactive | 
CC(=O)NCCC(=O)Nc1nc(-c2ccc3c(c2)OCCO3)cs1 | inactive | 
C=CCOC(=O)C1=C(C)NC(C)=C(C(=O)OCC=C)C1c1cccs1 | inactive | 
Cc1ccc(Oc2nc(-c3ccccn3)nc3ccccc23)cc1 | 3.16 µM (active) | 
CC(C)C[C@@H](COc1ccccc1)N1CCN(CC(C)C)CCC1=O | inactive | 
CCOc1cccc(/C=N/N2C(=O)CSC2=S)c1O | 12.6 µM (active) | 
C=CCNC(=S)N/N=C/c1ccc(OCc2ccccc2)cc1 | inactive | 
C=CCn1cc(Cl)cc(C(=O)Nc2ccccc2)c1=O | inactive | 
CCCN1C2CCCC1CC(NC(=O)NC13CC4CC(CC(C4)C1)C3)C2 (configuration not stated) | inactive | 
Cc1ccc(/C=N/NC(=O)C2=NNC(c3ccccc3)(c3ccccc3)C2)c(O)c1 | 1.26 µM (active) | 
COc1ccccc1NC(=O)c1ccc(C)s1 | inactive | 
COc1cnc(-c2ccccn2)nc1Oc1ccc(C(C)(C)C)cc1 | 12.6 µM (active) | 
CCOc1cc(NC(=O)c2ccccn2)c(OCC)cc1NC(=O)c1ccc(OC)cc1 | inactive | 
O=C(CNC(=O)OCc1ccccc1)NC1CCCCNC1=O (configuration not stated) | inactive | 

Compound | Potency | activity, negative = inhibition
O=C(NCCc1ccccc1)c1ccc(OCCOc2ccccc2)cc1 | inactive | 
O=C1C=CC(=O)N1c1ccc(N2CCCCC2)cc1 | 8.91 µM (active) | 
COc1cccc(CN(C)CC(O)COC(c2ccccc2)c2ccccc2C)c1 (configuration not stated) | inactive | 
O=C(N/N=C/c1ccc([N+](=O)[O-])o1)c1cn(-c2ccccc2)nc1-c1ccc(F)cc1 | inactive | 
CCOC(=O)C1=C(NC(=S)NC(=O)c2ccccc2)c2ccccc2CC1(C)C | 11.2 µM (active) | 
O=C1Nc2ccccc2/C1=C/c1ccnc2ccccc12 | inactive | 
CCOC(=O)N/N=C/c1cn(Cc2ccccc2Cl)c2ccccc12 | inactive | 
CCC(C(=O)NCCC(C)C)N(Cc1ccccc1Cl)C(=O)c1snc(C(N)=O)c1N (configuration not stated) | inactive | 
Cc1ccc(S(=O)(=O)c2nnn3c2nc(N2CCN(c4ccccn4)CC2)c2ccccc23)cc1 | inactive | 
CCOC(=O)c1c(-c2ccc(-c3ccccc3)cc2)csc1NC(=O)CCC(=O)O | inactive | 
Cc1ccn(CCC(=O)N2c3ccccc3CC2C)n1 (configuration not stated) | inactive | 
Cc1[nH]n(C(N)=S)c(=O)c1N=Nc1ccc(Cl)cc1Cl | 2.82 µM (active) | 
CCOC(=O)c1cnc(-c2ccccc2)nc1Oc1ccc(C)cc1 | inactive | 
Cc1ccc(NC(=S)NCc2ccccc2Cl)c(C)c1 | 5.01 µM (active) | 
C=CCOc1ccc(/C=C2/C(=O)ON=C2C)cc1OCC | inactive | 
CC(C)C[C@H](NC(=O)C1CC(=O)N(c2ccc3c(c2)OCCO3)C1)C(=O)NC1CCCC1 (some centres not stated) | inactive | 
COc1ccc(NS(=O)(=O)c2cc(C(=O)Nc3ccccc3C(=O)O)ccc2C)cc1 | inactive | 
CCc1ccc(OCC(=O)NCC(c2ccc(Cl)cc2)N2CCCCC2)cc1 (configuration not stated) | inactive | 
COc1ccccc1NC(=O)CN(c1ccccc1OC)S(=O)(=O)c1ccccc1 | inactive | 
O=C(CC(O)(C(F)(F)F)C(F)(F)F)Nc1ccc(Cl)c(Cl)c1 | 5.01 µM (active) | 
Cc1ccc(-n2c(-c3ccc(Cl)cc3)n[nH]c2=S)cc1 | 2.51 µM (active) | 
Cn1c(=O)oc2cc(S(=O)(=O)NCCC(=O)NCc3ccccc3Cl)ccc21 | inactive | 
O=C(NNC(=S)Nc1ccccc1)c1cccc(S(=O)(=O)N2CCOCC2)c1 | inactive | 
CCOc1ccc(CN2CCN(Cc3ccc4cc(F)ccc4n3)CC2CCO)cc1 (configuration not stated) | inactive | 
